A selection: hits, their analogues and other compounds. The true share with any hit is near 2.9%.
PLCb3 inh = human PLC-beta3 inhibitors, primary screen, biochemical, fluorescence; 1-phosphatidylinositol 4,5-bisphosphate phosphodiesterase beta-3 (Homo sapiens), Q01970; Purified PLC-beta3, fluorogenic substrate; inhibition, % at 12.2 µM; 0.18% of 370,000 active; AID 720704, 2013; in the data active means inhibition above about 11%;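 further: 0% = median of compound wells on plate and 100% = full blocker control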
KLK7 zymogen act = proKLK7 zymogen activators, primary screen, biochemical, fluorescence intensity; 0.9% of 370,000 active; purified proKLK7, EDANS-DABCYL substrate fluorescence; 100% is mature enzyme control, 0% vehicle; activation, % at 7 µM;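 active means activation above the mean of all tested compounds plus 3 SD, computed per campaign excluding outliers beyond control limits, cut at about 13% in these data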
ADAM17 inh = ADAM17 inhibitors, primary screen, biochemical, QFRET. recombinant ADAM17, EDANS/DABCYL FRET peptide cleavage. AID 720648, 2013. 0.83% of 370,000 active. inhibition, % at 6.95 µM;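 active means inhibition above the mean of compounds lying between control limits plus 3 SD, set per campaign, cut at about 8.5% in these data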;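 further: 0% = DMSO-only wells as the low control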
Target sequence (P78536 215-824 limits assumed): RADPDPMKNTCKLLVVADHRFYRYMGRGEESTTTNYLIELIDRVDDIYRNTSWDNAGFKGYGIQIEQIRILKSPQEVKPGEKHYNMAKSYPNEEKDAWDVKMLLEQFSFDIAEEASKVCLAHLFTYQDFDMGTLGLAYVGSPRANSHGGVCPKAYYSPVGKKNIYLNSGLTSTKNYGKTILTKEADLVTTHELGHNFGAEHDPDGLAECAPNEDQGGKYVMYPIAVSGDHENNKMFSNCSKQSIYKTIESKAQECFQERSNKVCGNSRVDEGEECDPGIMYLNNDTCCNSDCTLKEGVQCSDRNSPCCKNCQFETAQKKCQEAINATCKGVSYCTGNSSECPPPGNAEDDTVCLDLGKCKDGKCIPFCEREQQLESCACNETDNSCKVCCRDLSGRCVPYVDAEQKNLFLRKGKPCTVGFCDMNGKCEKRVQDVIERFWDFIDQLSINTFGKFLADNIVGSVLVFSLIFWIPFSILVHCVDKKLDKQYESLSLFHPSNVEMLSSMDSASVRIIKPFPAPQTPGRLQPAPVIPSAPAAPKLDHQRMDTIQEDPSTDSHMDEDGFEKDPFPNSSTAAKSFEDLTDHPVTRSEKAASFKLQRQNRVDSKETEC
ADAM10 inh = human ADAM10 inhibitors, primary screen, biochemical, QFRET, HTS. recombinant ADAM10, EDANS/DABCYL FRET peptide cleavage, 3 h. inhibition, % at 7 µM. 0.62% of 370,000 active;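 active means inhibition above a per-campaign cutoff equal to the mean of compounds falling between control-based bounds plus 3 SD, cut at about 20% in these data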;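 further: 0% = DMSO wells while the 100% control is not disclosed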
PLC-gamma1 inh = PLC-gamma1 enzyme inhibitors, primary screen, biochemical, fluorescence, purified enzyme; 0.84% of 370,000 active; fluorogenic substrate; 1-phosphatidylinositol 4,5-bisphosphate phosphodiesterase gamma-1 (Homo sapiens), P19174; inhibition, % at 12.2 µM; in the data active means inhibition above about 9.5%
ADAM10 confirm = human ADAM10 inhibitors, confirmation, biochemical, QFRET, triplicate | ADAM10 QFRET peptide cleavage, EDANS fluorescence | shares compounds with ADAM10 inh | inhibition, % at 6.95 µM | 1% of 2,100 active;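 active means inhibition above about 20% chosen separately for each screening run, limit read from the data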;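 further: 0% = DMSO wells and 100% = marimastat wells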
ADAM17 counter = ADAM17 inhibitors, counter-screen for ADAM10 exosite inhibitor project, biochemical, QFRET, high throughput | shares compounds with ADAM10 inh | ADAM17 QFRET peptide cleavage, EDANS fluorescence | inhibition, % at 6.95 µM | 0.5% of 2,100 active;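 active means mean triplicate inhibition above the solvent-only control wells' mean plus 3 SD, cut at about 12% in these data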;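 further: 0% = DMSO wells and 100% = marimastat wells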
* = called active by the depositor; . = no result given.

SMILES	PLCb3 inh	KLK7 zymogen act	ADAM17 inh	ADAM10 inh	PLC-gamma1 inh	ADAM10 confirm	ADAM17 counter
Cc1cc(S(=O)(=O)c2ccc(Cl)cc2)nc(S(=O)(=O)c2ccc(Cl)cc2)c1C#N	-12	10	-44	-172	0	.	.
Cc1onc(-c2c(Cl)cccc2Cl)c1C(=O)NC1C(=O)N2C1SC(C)(C)C2C(=O)O (stereo not drawn)	1	0	0	12	5	.	.
Cc1cc(=O)oc2cc(OC(C)C(=O)O)c(Cl)cc12 (stereo not drawn)	-36	0	-90	-271	-27	.	.
CCOc1ccc(Cl)cc1-c1cc(C(=O)Nc2cc(OC)c(OC)c(OC)c2)[nH]n1	3	1	7	20*	6	7	1
COc1ccc(C2C(C(=O)N3CCC(C)CC3)CC(=O)N2c2ccc(OC)cc2)cc1 (stereo not drawn)	1	0	0	2	-1	.	.
CC[C@]12c3[nH]c4ccc(Cl)cc4c3CCN1C(=O)[C@@H](CC(=O)NCc1cccc(C(F)(F)F)c1)C[C@@H]2C(=O)N1CCN(C(=O)c2ccco2)CC1	0	1	3	23*	5	0	2
NC(=O)c1ccsc1NC(=O)CS(=O)(=O)c1ccccc1	3	1	-1	84*	1	0	0
COC1=CC(C)C2CC3OC(=O)CC4C(C)=C(OC)C(=O)C(C2(C)C1=O)C34C (stereo not drawn)	2	0	0	2	1	.	.
CC(C)=CCC[C@H](C)C[C@@H]1CC2=C(C(=O)OC(C)(C)O2)[C@@H](c2ccc(F)cc2)O1	1	0	-2	3	1	.	.
Cc1n[nH]c(C)c1N=Nc1ccc(Br)cc1	10	1	8	21*	7	3	1
CNC(=S)NNC(=O)c1ccc(=O)n(Cc2ccc(Cl)cc2Cl)c1	4	-1	1	5	-1	.	.
O=C(NCc1nc2ccccc2[nH]1)C1=C[C@H](c2coc3ccccc3c2=O)C[C@H](OCc2ccc(CO)cc2)O1	-6	1	5	24*	1	3	1
O=C(CSc1nccc(=O)[nH]1)NN(c1ccccc1)c1ccccc1	-2	0	-3	10	3	.	.
Oc1ccc(Cl)c(CN2CCN(c3ncc(Cc4ccccc4)cn3)CC2)c1	3	1	14*	25*	5	5	3
O=C(COC(=O)c1ccccc1Br)NCC1CCCCC1	-1	0	0	7	-3	.	.
O=C1OCCN1C(=O)[C@H]1[C@H](c2ccc([N+](=O)[O-])cc2)C(c2cccc(Cl)c2)=NN1c1ccc(Br)cc1	-11	1	6	24*	-11	14	5
OCC1(Cc2ccccc2F)CCCN(CCc2ccccc2)C1 (stereo not drawn)	6	0	4	23*	5	1	2
COc1ccc(-c2nnc(SCC(=O)N/N=C\C=C/c3ccco3)n2-c2ccc(C)cc2)cc1	-10	0	7	10	-3	.	.
CCOC(=O)c1c(N)sc2c(OCC)c(Br)ccc12	1	-2	5	23*	-1	6	3
Cc1cccc(-c2noc(Cc3ccc(Cl)cc3)n2)c1	0	0	2	20*	4	4	1
COc1ccc(C2CC(c3ccccc3)=NN2S(=O)(=O)c2ccc(C)cc2)c(OC)c1 (stereo not drawn)	-2	-1	7	23*	2	7	2
CCC(C(=O)OCC(=O)Nc1cccc(C(C)=O)c1)c1ccccc1 (stereo not drawn)	-4	-1	-4	-6	-3	.	.
CCOC(=O)[C@H]1[C@H]2COc3ccc(C)cc3[C@@H]2N2C(=O)CN(Cc3ccc(C)cc3)C(=O)[C@@]12C	-1	1	1	2	0	.	.
COc1ccc(OC)c(S(=O)(=O)N2CCC(C(=O)NCC3COCCO3)CC2)c1 (stereo not drawn)	2	0	-1	-4	1	.	.
C/C=C/C(=O)N1CC2(CC(c3cccc(NC(=O)COc4ccc(Cl)cc4)c3)=NO2)C[C@@H]1C(N)=O (stereo partly drawn)	-1	0	-4	6	-1	.	.
SMILES	PLCb3 inh	KLK7 zymogen act	ADAM17 inh	ADAM10 inh	PLC-gamma1 inh	ADAM10 confirm	ADAM17 counter
Cc1ccc(Oc2ccc(-c3nc(N)nc(N)n3)cc2)cc1C	1	0	5	20*	0	2	1
COc1ccc(NS(=O)(=O)c2ccc(-c3ccccn3)s2)cc1	-4	0	5	22*	6	0	0
O=C(COc1ccc(C(=O)O)cc1)Nc1cccc(C(F)(F)F)c1	-6	0	-4	5	0	.	.
O=C(CN(C(=O)OCC1c2ccccc2-c2ccccc21)[C@@H](Cc1ccccc1)C(=O)O)OCc1ccc(C(=O)NCc2ccccc2)cc1	-4	0	2	10	1	.	.
CC(C)C[C@H](NC(=O)c1nc[nH]c1C(=O)N[C@@H](CCCCNC(=O)OC(C)(C)C)C(=O)OC(C)(C)C)C(=O)OC(C)(C)C	-3	0	0	12	1	.	.
O=C(NC1CCCN(Cc2ccc(Cl)cc2)C1)c1cccc(F)c1 (stereo not drawn)	-1	0	-2	82*	1	1	0
COC(=O)CSc1nnc(-c2ccc(NS(=O)(=O)c3c(C(C)C)cc(C(C)C)cc3C(C)C)cc2)o1	-11	0	8	21*	-6	10	3
COc1ccc(NC(=O)c2ccc(F)cc2)cc1S(=O)(=O)Nc1cc(C)ccc1Br	-1	1	8	23*	3	8	3
CN(C)C(=O)c1cccc(-c2cccc3nccn23)c1	-134	2	-81	-258	-89	.	.
CC(C)CNc1cccc2c1S(=O)(=O)N(Cc1cn(Cc3ccc(C(F)(F)F)cc3)nn1)Cc1ccccc1O2	-27	-11	-5	-25	-24	.	.
O=C(NCCc1ccccc1)OCc1cn(Cc2cccc(C(F)(F)F)c2)nn1	0	0	-1	8	-2	.	.
CCC(NS(=O)(=O)c1ccc(C)cc1)C(=O)N1CCN(c2ccccn2)CC1 (stereo not drawn)	3	0	-1	80*	3	2	1
Cc1ccc(-n2nc3c(=O)n(CCCC(=O)NCc4ccccc4F)nc(C)c3c2C)cc1	-9	0	-6	-2	1	.	.
